Results filed as inconclusive are left out. Calls of active or inactive are those of the source. Unless noted, the call rests on the fitted dose curve; in most records, active means well fitted curve in the direction sought with a large enough effect in the repeat runs; inconclusive means weak or mixed curves; inactive means no such curve, though single readings can be large; an effect the other way counts as inactive or inconclusive.
Assays:
[1] = qHTS RealTime-Glo MT Cell Viability Assay in HEK293 cells - 8 hour (AID 1224887); further: top concentration of the series differs between compounds; nearly all actives have a fitted effect of over 50% in size
Procedure, shortened: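 Viable HEK293 cells reduce a cell-permeant prosubstrate; the product diffuses out and is consumed by NanoLuc in the medium to give light. Compounds went in after a 5 h incubation and plates were read over the treatment course.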

[2] = A CellTox Green Cytotoxicity Assay to monitor cytotoxicity in HEK293 cells - 16 hour (AID 1224888); further: nearly all actives have a fitted effect of over 35% in size
Procedure, shortened: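 Fluorescence intensity, read at 0, 8, 16, 24, 32 and 40 h of compound treatment, reflected dye binding to DNA of dead HEK293 cells; compounds (23 nL, DMSO) were added 5 h after plating cells with reagent.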

[3] = qHTS RealTime-Glo MT Cell Viability Assay in HepG2 cells - 0 hour (AID 1224889); further: nearly all actives have a fitted effect of over 50% in size
Procedure, shortened: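 Tox21 10K library screened in qHTS format on HepG2 cells carrying RealTime-Glo reagents. Compounds were added after a 5 h preincubation, and the luminescent signal from continuous culture was measured repeatedly during 40 h treatment.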

[4] = A CellTox Green Cytotoxicity Assay to monitor cytotoxicity in HepG2 cells - 8 hour (AID 1224890); further: nearly all actives have a fitted effect of over 45% in size
Procedure, shortened: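 Using 1536-well format, dye-containing HepG2 suspension was seeded, allowed 5 h at 37 C/5% CO2, dosed by pintool with compounds, positive and negative controls, and imaged for fluorescence across 40 h.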

[5] = qHTS assay to identify small molecule antagonists of the estrogen receptor alpha (ER-alpha) signaling pathway using the BG1 cell line in the presence of 0.1 nM 17-beta-estradiol - cell viability counter screen (AID 1259241); further: nearly all actives have a fitted effect of over 40% in size
Procedure, shortened: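 Live-cell protease activity (CellTiter-Fluor fluorescence, 30 min) was read in the same wells after VM7Luc4E2 cells had been exposed to compounds with 0.1 nM 17beta-estradiol for 22 hr at 37C.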

[6] = qHTS assay to identify small molecule antagonists of the androgen receptor (AR) signaling pathway using the MDA cell line in the presence of 0.5 nM R1881 - cell viability counter screen (AID 1259242); further: nearly all actives have a fitted effect of over 45% in size
Procedure, shortened: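 Viability of MDA-kb2 cells was multiplexed with the luciferase AR readout; after 16 hr with compounds and R1881 at 0.5 nM final, CellTiter-Fluor fluorescence was recorded.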

[7] = target: Androgen receptor (Homo sapiens) (UniProt P10275); experiment: qHTS assay to identify small molecule antagonists of the androgen receptor (AR) signaling pathway using the MDA cell line in the presence of 0.5 nM R1881 (AID 1259243); further: nearly all actives have a fitted effect of over 50% in size
Procedure, shortened: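 Reporter cells cultured without CO2 receive test chemicals, then 0.5 nM R1881 final; after 16 hr at 37C, ONE-Glo is added and light output recorded.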

[8] = target: Estrogen receptor (Homo sapiens) (UniProt P03372); experiment: qHTS assay to identify small molecule antagonists of the estrogen receptor alpha (ER-alpha) signaling pathway using the BG1 cell line in the presence of 0.1 nM 17-beta-estradiol (AID 1259244); further: nearly all actives have a fitted effect of over 50% in size
Procedure, shortened: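 Estradiol at 0.1 nM (final) stimulates the endogenous ER-alpha of VM7Luc4E2 cells carrying an ERE-driven luciferase; compounds are co-incubated 22 h at 37C and luciferase output quantified by luminescence.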

[9] = qHTS assay to identify small molecule phospholipidosis (PLD) inducers (AID 1259344; active means well fitted curve in the direction sought with a large enough effect; an effect the other way counts as inactive or inconclusive)
Procedure, shortened: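 HepG2 cells on collagen I, attached 4 h at 37 C, were co-treated with compound and LipidTOX Red dye for 24 h at 37 C, then fixed with paraformaldehyde plus Hoechst 33342 and imaged by high-content microscopy for phospholipid accumulation.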

[10] = qHTS assay to identify small molecule HDAC inhibitors (AID 1259364);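 further: wild-type HCT-116 cells with endogenous class I/II HDAC activity; top concentration of the series differs between compounds; nearly all actives have a fitted effect of over 45% in size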
Procedure, shortened: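 Read-out: luminescence of HDAC-Glo I/II reagent, 30 min RT, reflecting class I/II deacetylase activity in whole HCT-116 cells pre-exposed 2 h to DMSO-dissolved compounds.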

[11] = qHTS assay to identify small molecule HDAC inhibitors - cell viability counter screen (AID 1259365)
Procedure, shortened: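 HCT-116 (wild type), 1,500 cells/well, overnight 37C/5% CO2; compound in DMSO 2hr; CellTiter-Glo 30min RT; luminescence read.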

[12] = qHTS assay to identify small molecule agonists of the sonic hedgehog signaling (Shh) pathway - cell viability counter screen (AID 1259366); further: nearly all actives have a fitted effect of over 50% in size
Procedure, shortened: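 CellTiter-Fluor fluorescence read-out, 1 hr at 37C, added after 23hr compound exposure. Cells: 3T3 Gli1-Luc, an NIH/3T3 clone with stably integrated Gli1-Luc reporter, plated 4hr before compound.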

[13] = qHTS assay to identify small molecule antagonists of the sonic hedgehog signaling (Shh) pathway - cell viability counter screen (AID 1259367); further: nearly all actives have a fitted effect of over 55% in size
Procedure, shortened: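 NIH/3T3-derived Gli1-Luc reporter cells (2,000 per well) rested 4 hr at 37 C, then received DMSO compounds plus conditioned medium. After 23 hr of treatment, CellTiter-Fluor was added for 1 hr at 37C and fluorescence read.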

[14] = qHTS assay to identify small molecule agonists of the sonic hedgehog signaling (Shh) pathway (AID 1259368; calls by dose curve;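 further: NIH/3T3-derived 3T3Gli1-Luc cells carrying a stable Gli1-driven firefly luciferase reporter; series mostly up to about 92 µM; nearly all actives have a fitted effect of over 15% in size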)
Procedure, shortened: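 A Gli1 transcriptional response element controlled firefly luciferase in 3T3Gli1-Luc cells. Compounds and a positive control were added 4 hr after plating, and cells were incubated a further 24 hr at 37 C before luminescence detection.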

[15] = qHTS assay to identify small molecule antagonists of the sonic hedgehog signaling (Shh) pathway (AID 1259369; calls by dose curve; further: nearly all actives have a fitted effect of over 45% in size)
Procedure, shortened: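 For antagonist detection, the reporter line received test compounds together with conditioned medium, incubated 24hr at 37 C, 5% CO2, then luminescence was recorded following 30min room-temperature luciferase reagent incubation.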

[16] = target: Estrogen receptor beta (Homo sapiens) (UniProt Q92731); experiment: qHTS assay to identify small molecule agonists of the estrogen receptor beta (ER-beta) signaling pathway (AID 1259377; active means well fitted activation curve with a large enough effect in the signal ratio in the repeat runs, not every such curve was filed as active; the % refers to the signal ratio)
Procedure, shortened: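 Beta-lactamase reporter readout: fluorescence of LiveBLAzer B/G FRET substrate after 2 h at room temperature, following 16 h compound treatment of ER-beta-UAS-bla HEK293T cells at 37C in 2% charcoal-stripped FBS medium.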

[17] = target: Estrogen receptor beta (Homo sapiens) (UniProt Q92731); experiment: qHTS assay to identify small molecule antagonists of the estrogen receptor beta (ER-beta) signaling pathway (AID 1259378; active means well fitted inhibition curve with a large enough effect in the signal ratio in the repeat runs, not every such curve was filed as active; the % refers to the signal ratio)
Procedure, shortened: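 ER-beta-UAS-bla HEK293T (GripTite) cells in 2% charcoal-stripped FBS medium were preincubated 6 hr at 37C, dosed with compound, then stimulated with 1 nM E2 (final) for 16 hr; beta-lactamase reporter read by B/G FRET fluorescence after 2 hr substrate loading.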

[18] = qHTS assay to identify small molecule agonists of the androgen receptor (AR) signaling pathway in the presence of an antagonist - cell viability counter screen (AID 1259379);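 further: MDA-kb2 human breast cancer cells carrying an MMTV luciferase reporter; series mostly up to about 92 µM; nearly all actives have a fitted effect of over 25% in size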
Procedure, shortened: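 Seed MDA-kb2 at 3,000 cells/well; incubate 5 hr, 37C, 0% CO2. Add nilutamide to 3.0uM final, then pin compounds at 15 concentrations. Incubate 16 hr. Add CellTiter-Fluor at 15 hr, read fluorescence after 1 hr.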

[19] = qHTS assay to identify small molecule agonists of the estrogen receptor beta (ER-beta) signaling pathway - cell viability counter screen (AID 1259380); further: nearly all actives have a fitted effect of over 30% in size
Procedure, shortened: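 CellTiter-Glo read, 30 min RT, same wells as bla assay; cells ER-beta-UAS-bla HEK293T; 16 hr compound, 37C; medium 2% charcoal-stripped FBS.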

[20] = target: Androgen receptor (Homo sapiens) (UniProt P10275); experiment: qHTS assay to identify small molecule agonists of the androgen receptor (AR) signaling pathway in the presence of an antagonist (AID 1259381; calls by dose curve; further: nearly all actives have a fitted effect of over 15% in size)
Procedure, shortened: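 Test compounds at 15 concentrations were incubated for 16hr with MDA-kb2 reporter cells in presence of 3.0uM nilutamide (final). Signal: ONE-Glo luciferase luminescence.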
On the % scale 0 is the no-effect control and ±100 the full control effect.

Androgen receptor (Homo sapiens), sequence (P10275 whole entry, looked up): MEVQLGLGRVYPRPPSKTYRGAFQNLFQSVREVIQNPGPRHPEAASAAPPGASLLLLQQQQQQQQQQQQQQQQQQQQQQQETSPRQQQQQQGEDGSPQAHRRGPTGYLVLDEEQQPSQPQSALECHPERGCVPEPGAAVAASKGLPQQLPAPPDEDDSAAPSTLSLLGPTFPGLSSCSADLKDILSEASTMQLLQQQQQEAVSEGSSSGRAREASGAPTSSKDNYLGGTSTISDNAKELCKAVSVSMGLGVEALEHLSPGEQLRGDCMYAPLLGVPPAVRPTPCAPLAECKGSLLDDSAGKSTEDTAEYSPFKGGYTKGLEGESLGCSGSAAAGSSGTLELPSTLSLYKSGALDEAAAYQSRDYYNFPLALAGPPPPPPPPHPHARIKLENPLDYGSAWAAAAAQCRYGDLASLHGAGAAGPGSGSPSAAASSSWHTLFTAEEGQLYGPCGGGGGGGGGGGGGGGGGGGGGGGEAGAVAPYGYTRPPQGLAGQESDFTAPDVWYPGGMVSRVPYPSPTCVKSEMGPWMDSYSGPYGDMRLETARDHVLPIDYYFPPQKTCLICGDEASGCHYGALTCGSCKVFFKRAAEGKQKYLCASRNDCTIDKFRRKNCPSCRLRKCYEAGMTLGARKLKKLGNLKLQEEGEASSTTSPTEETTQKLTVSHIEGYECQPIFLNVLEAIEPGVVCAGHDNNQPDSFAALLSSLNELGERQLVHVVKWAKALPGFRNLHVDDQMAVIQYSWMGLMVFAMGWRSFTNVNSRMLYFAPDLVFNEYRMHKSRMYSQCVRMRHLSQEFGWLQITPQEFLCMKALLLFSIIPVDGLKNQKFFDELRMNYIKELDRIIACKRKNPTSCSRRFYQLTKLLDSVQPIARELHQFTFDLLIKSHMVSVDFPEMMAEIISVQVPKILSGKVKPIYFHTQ
Estrogen receptor beta (Homo sapiens), sequence (Q92731 whole entry, looked up): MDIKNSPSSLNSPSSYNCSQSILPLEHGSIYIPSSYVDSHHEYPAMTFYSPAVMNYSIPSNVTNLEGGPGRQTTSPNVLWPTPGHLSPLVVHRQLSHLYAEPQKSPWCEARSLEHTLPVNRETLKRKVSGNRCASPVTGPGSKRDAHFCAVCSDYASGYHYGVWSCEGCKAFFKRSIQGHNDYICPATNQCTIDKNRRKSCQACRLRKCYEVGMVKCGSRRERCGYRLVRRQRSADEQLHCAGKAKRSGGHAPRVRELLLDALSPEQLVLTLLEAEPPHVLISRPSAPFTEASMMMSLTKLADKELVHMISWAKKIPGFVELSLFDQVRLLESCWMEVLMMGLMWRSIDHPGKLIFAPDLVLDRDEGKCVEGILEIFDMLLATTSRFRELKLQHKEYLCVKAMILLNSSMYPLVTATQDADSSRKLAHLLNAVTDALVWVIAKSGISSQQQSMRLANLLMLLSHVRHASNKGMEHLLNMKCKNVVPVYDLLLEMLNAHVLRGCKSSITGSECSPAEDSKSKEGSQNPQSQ
Estrogen receptor (Homo sapiens), sequence (P03372 whole entry, looked up): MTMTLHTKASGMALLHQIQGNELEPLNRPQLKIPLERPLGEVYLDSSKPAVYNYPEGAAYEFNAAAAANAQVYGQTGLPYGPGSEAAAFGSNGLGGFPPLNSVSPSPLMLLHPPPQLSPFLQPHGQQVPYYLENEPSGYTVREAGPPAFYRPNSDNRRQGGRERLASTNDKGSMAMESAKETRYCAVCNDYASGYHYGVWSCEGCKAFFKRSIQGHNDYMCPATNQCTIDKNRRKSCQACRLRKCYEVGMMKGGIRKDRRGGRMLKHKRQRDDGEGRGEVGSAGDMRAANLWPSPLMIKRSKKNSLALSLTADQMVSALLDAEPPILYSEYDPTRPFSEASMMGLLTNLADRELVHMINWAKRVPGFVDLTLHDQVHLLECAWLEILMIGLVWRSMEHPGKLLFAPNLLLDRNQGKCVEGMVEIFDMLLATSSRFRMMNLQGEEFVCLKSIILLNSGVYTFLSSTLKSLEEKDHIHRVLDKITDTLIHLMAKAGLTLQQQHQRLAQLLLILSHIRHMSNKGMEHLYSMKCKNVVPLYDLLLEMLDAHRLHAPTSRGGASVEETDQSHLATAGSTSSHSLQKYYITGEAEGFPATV

C#CCN[C@@H]1CCc2ccccc21
inactive: Potency [1] | Potency [2] | Potency [3] | Potency [4] | outcome [5] | outcome [6] | Potency [7] | outcome [8] | outcome [9] | Potency [10] | outcome [11] | outcome [12] | outcome [13] | outcome [14] | Potency [15] | Potency [16] | Potency [17] | outcome [18] | outcome [19] | outcome [20]

OCC1CCC(CO)CC1 (stereo not drawn)
inactive: Potency [1] | Potency [2] | Potency [3] | Potency [4] | outcome [5] | outcome [6] | Potency [7] | outcome [8] | Potency [10] | outcome [11] | outcome [12] | outcome [13] | outcome [14] | Potency [15] | Potency [16] | Potency [17] | outcome [18] | outcome [19] | outcome [20]

O=C(NCN1CCOCC1)c1cnccn1
inactive: Potency [1] | Potency [2] | Potency [3] | Potency [4] | outcome [5] | outcome [6] | Potency [7] | outcome [8] | outcome [9] | Potency [10] | outcome [11] | outcome [12] | outcome [13] | outcome [14] | Potency [15] | outcome [18] | outcome [19] | outcome [20]

CCNC(=O)NCc1cccc(Cl)c1
inactive: Potency [1] | Potency [2] | Potency [3] | Potency [4] | outcome [5] | outcome [6] | outcome [8] | outcome [9] | Potency [10] | outcome [11] | outcome [12] | outcome [13] | outcome [14] | Potency [15] | outcome [18]

CCCCOCCOC(=O)COc1ccc(Cl)cc1Cl
inactive: Potency [1] | Potency [2] | Potency [3] | Potency [4] | outcome [5] | outcome [6] | outcome [8] | Potency [10] | outcome [11] | outcome [12] | outcome [13] | outcome [14] | Potency [15] | Potency [16] | Potency [17] | outcome [18] | outcome [19]

COCCc1ccccn1
inactive: Potency [1] | Potency [2] | Potency [3] | Potency [4] | outcome [5] | outcome [6] | Potency [7] | outcome [8] | Potency [10] | outcome [11] | outcome [12] | outcome [13] | outcome [14] | Potency [15] | outcome [18] | outcome [19] | outcome [20]

CC(=O)O[C@@H]1CC2CCC1(C)C2(C)C (stereo partly drawn)
inactive: Potency [1] | Potency [2] | Potency [3] | Potency [4] | outcome [5] | outcome [6] | Potency [7] | outcome [9] | Potency [10] | outcome [11] | outcome [12] | outcome [13] | outcome [14] | Potency [15] | Potency [16] | Potency [17] | outcome [18] | outcome [19] | outcome [20]

CC(C)C[C@@H]1[C@H](c2ccccc2)OC(=O)N1CCCN1CCCCCC1
inactive: Potency [1] | Potency [2] | Potency [3] | Potency [4] | outcome [5] | outcome [6] | Potency [7] | outcome [8] | Potency [10] | outcome [11] | outcome [12] | outcome [13] | outcome [14] | Potency [15] | Potency [16] | Potency [17] | outcome [18] | outcome [20]

C[C@H]1[C@@H](c2ccccc2)NC(=O)N1C
inactive: Potency [1] | Potency [2] | Potency [3] | Potency [4] | outcome [5] | outcome [6] | outcome [8] | Potency [10] | outcome [11] | outcome [12] | outcome [13] | outcome [14] | Potency [15] | Potency [16] | Potency [17] | outcome [18]

CN1C[C@@H]2C[C@H]1CN2c1cc2c(cc1F)c(=O)c(C(=O)O)cn2C1CC1
inactive: activity change, negative = cytotoxicity [1] 0.091% [at 15.8 µM] | activity change [2] -3.93% [at 15.8 µM, hits give high values] | activity change, negative = cytotoxicity [3] 10% [at 15.8 µM] | cytotoxicity increase [4] 6.75% [at 15.8 µM] | activity change, negative = cytotoxicity [5] -8.33% [at 19 µM] | viability change, negative = cytotoxic [6] -2.38% [at 19 µM] | activity change, negative = inhibition [8] -0.393% [at 19 µM] | outcome [9] | activity change, negative = inhibition [10] 2.17% [at 19 µM] | activity change, negative = cytotoxicity [11] 5.3% [at 19 µM] | viability change, negative = cytotoxic [12] -1.9% [at 19 µM] | viability change, negative = cytotoxic [13] 0.743% [at 19 µM] | activity change [14] -1.48% [at 18.9 µM] | activity change, negative = inhibition [15] -3.45% [at 19 µM] | activation [16] 1.21% [at 19 µM] | activity change, negative = cytotoxicity [18] 0.0403% [at 19 µM] | activity change, negative = cytotoxicity [19] 1.14% [at 19 µM]

CCN1CCCC1CN (stereo not drawn)
inactive: Potency [1] | Potency [2] | Potency [3] | Potency [4] | outcome [5] | outcome [6] | outcome [8] | Potency [10] | outcome [11] | outcome [12] | outcome [13] | outcome [14] | Potency [15] | Potency [16] | Potency [17] | outcome [18] | outcome [19]

CO[C@@]1(NC(=O)Cc2cccs2)C(=O)N2C(C(=O)O)=C(COC(N)=O)CS[C@@H]21
inactive: Potency [1] | Potency [2] | Potency [3] | Potency [4] | outcome [5] | outcome [6] | outcome [8] | outcome [9] | Potency [10] | outcome [11] | outcome [12] | outcome [13] | outcome [14] | Potency [15] | outcome [18] | outcome [19]

COc1cc(OC)nc(O[C@H](C(=O)O)C(OC)(c2ccccc2)c2ccccc2)n1
inactive: Potency [1] | Potency [2] | Potency [3] | Potency [4] | outcome [5] | outcome [6] | Potency [7] | outcome [8] | Potency [10] | outcome [11] | outcome [12] | outcome [13] | outcome [14] | Potency [15] | Potency [16] | Potency [17] | outcome [18] | outcome [19] | outcome [20]

From PubChem BioAssay (Tox21)
